Test results as given in PubChem BioAssay (NCI).
About 79,000 compounds went through this panel and 15% of them were active in at least one assay; those are over-represented in the sample as a whole. A number with no mark means an inactive call. Activity calls are given as the source filed them. No stated cut-off is given here; in the data, active means growth inhibition above about 70%; inactive means the rest.

experiment: NCI Yeast Anticancer Drug Screen. Data for the cln2 rad14 strain (AID 165);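 further: 0% = growth equal to vehicle treated cultures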; details: S. cerevisiae cln2 rad14 strain, at 50.0 µM, hits give high values
Summary of the method: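 Growth inhibition, relative to vehicle-treated controls, is the read-out. The test organism is a yeast strain with defined genetic alterations, cln2 rad14.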

Structure (SMILES) | growth inhibition
Cc1ccc2c(c1)CC1(C2)Cc2ccc(C)cc2C1=O (stereo not given) | 21.4%
NC1=CC(=O)c2ccccc2C1=O | -1.65%
CCCCC(CC(=O)O)c1ccc(Cl)cc1 (stereo not given) | 70% (active)
OCCOCCO[P+]1(OCCOCCO)n2c3ccc2C(c2ccccc2)=C2C=CC(=N2)C(c2ccccc2)=c2ccc(n21)=C(c1ccccc1)C1=NC(=C3c2ccccc2)C=C1 | 91.4% (active)
Clc1ccc2[nH]c(-c3ccccc3)c(-c3ccccn3)c2c1 | 94% (active)
COc1cc(NS(C)(=O)=O)ccc1Nc1c2ccccc2nc2ccccc12 | 20.8%
COC1/C=C/OC2(C)Oc3c(C)c(O)c4c(c3C2=O)C(=O)C=C(NC(=O)/C(C)=C\C=C\C(C)C(OC=O)C(C)C(O)C(C)C(OC(C)=O)C1C)C4=O (stereo not given) | 79% (active)
COc1ccc(CN(C)c2c(C)ccc3ccccc23)cc1 | -15.2%
CCOC(=O)c1c(-c2ccccc2)csc1NC(=O)CBr | 91.8% (active)
Nc1nc2nc(I)[nH]c2c(=O)[nH]1 | 30.3%
CC(CN(CC(=O)O)CC(=O)O)N(CC(=O)O)CC(=O)O.[Cl][Pd][Cl] (stereo not given) | 57.2%
COC(=O)c1nc(=S)[nH]c(C(=O)OC)c1C(=O)c1ccc2ccccc2c1 | 25.8%
O=C(Nc1ccccc1)OCCc1ccc(Br)cc1 | -7.85%
O=C(CCN1CCCCC1)/C(=C\c1ccc(Cl)cc1)c1ccccc1 | 99.1% (active)
FC(F)(F)c1nc(S)cc(=S)[nH]1 | 54%
CCCCC(=O)N/N=C/c1ccc([N+](=O)[O-])s1 | 90.8% (active)
CSC(=S)N/N=C(\C)c1nccnc1C | 98% (active)
CC(=O)Oc1cc2c(cc1OC(C)=O)OCC(c1ccccc1)C2 (stereo not given) | 35.9%
O=Cc1ccc(O)c2ccccc12 | 32.8%
CC(=O)N(C1=C(Cl)C(=O)c2ccccc2C1=O)c1ccc(Cl)cc1 | 78% (active)

Structure (SMILES) | growth inhibition
Cn1c2c(c3ccccc31)CCN1C[C@@H]3CCCC[C@H]3C[C@@H]21 | -58.1%
CCOc1ncc(Cl)c(OCC)n1 | -21.3%
C=C1C(=O)OC2C1CC1OC2C(C)CCC/C(C)=C\CCC1(C)O (stereo not given) | 91.8% (active)
CCCCN(CCCC)CCC(O)(c1ccc(OC)c2ccccc12)C(O)(CCN(CCCC)CCCC)c1ccc(OC)c2ccccc12 (stereo not given) | 98.9% (active)
CS/C(N)=N/NC(=O)CCC(=O)Nc1cc(Cl)c(Cl)cc1Cl | 15%
COc1ccc(OC)c(N=Nc2c(C)[nH]n(C(N)=S)c2=O)c1 | 10.6%
O=C(CC(=O)c1ccccc1)CC1(O)CCCCC1 | 50.4%
Nc1ccc2ccccc2c1Cc1c(O)ccc2ccccc12 | 84.5% (active)
CC[n+]1c(/C=C/c2cc(C(=O)OC)n3c2sc2ccccc23)sc2ccccc21 | 98.4% (active)
O=CNc1ccc2c(c1)Cc1cc(NC=O)ccc1-2 | -6.85%
O=C1CC(c2ccccc2)C(=O)N2C(=O)CC(c3ccccc3)C(=O)N12 (stereo not given) | -27.1%
CN1CCN(CCOC(=O)N2c3ccccc3Sc3ccccc32)CC1 | -13.9%
COc1nc(Nc2ccc(/C=C/c3ccc(Nc4nc(OC)nc(N(CCO)CCO)n4)cc3S(=O)(=O)O)c(S(=O)(=O)O)c2)nc(N(CCO)CCO)n1 | 5.8%
NNC(=O)NN=C(c1ccccc1)c1ccccc1 | -26.5%
CCOC(=O)C(Br)C(Br)c1cccc([N+](=O)[O-])c1 (stereo not given) | 98% (active)
CCCCCCC(O)C(CO)CCCCC (stereo not given) | 98.8% (active)
Oc1c(Br)c(Br)c(O)c(Br)c1Br | 37.5%
CC(=O)n1nc2c(c1CC(C)C)C(=O)C(Nc1ccccc1)=CC2=O | 27.9%
CC(C)(CCBr)[N+](=O)[O-] | 43.9%
Nc1ccccc1SCc1csc(-c2ccc(Cl)cc2)n1 | 97.2% (active)

experiment: NCI Yeast Anticancer Drug Screen. Data for the bub3 strain (AID 167); details: S. cerevisiae bub3 mutant strain, at 5.0 µM (retest, dose inferred, filed as 0.5), hits give high values
Summary of the method: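 Growth of a checkpoint-deficient yeast mutant is measured after compound exposure. Values represent inhibition relative to vehicle.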

Structure (SMILES) | growth inhibition
Cc1ccc2c(c1)CC1(C2)Cc2ccc(C)cc2C1=O (stereo not given) | -5%
NC1=CC(=O)c2ccccc2C1=O | 42%
CCCCC(CC(=O)O)c1ccc(Cl)cc1 (stereo not given) | -61%
OCCOCCO[P+]1(OCCOCCO)n2c3ccc2C(c2ccccc2)=C2C=CC(=N2)C(c2ccccc2)=c2ccc(n21)=C(c1ccccc1)C1=NC(=C3c2ccccc2)C=C1 | 100% (active)
Clc1ccc2[nH]c(-c3ccccc3)c(-c3ccccn3)c2c1 | 93% (active)
COc1cc(NS(C)(=O)=O)ccc1Nc1c2ccccc2nc2ccccc12 | 14%
COC1/C=C/OC2(C)Oc3c(C)c(O)c4c(c3C2=O)C(=O)C=C(NC(=O)/C(C)=C\C=C\C(C)C(OC=O)C(C)C(O)C(C)C(OC(C)=O)C1C)C4=O (stereo not given) | -8%
COc1ccc(CN(C)c2c(C)ccc3ccccc23)cc1 | 1%
CCOC(=O)c1c(-c2ccccc2)csc1NC(=O)CBr | 7%
Nc1nc2nc(I)[nH]c2c(=O)[nH]1 | -7%
CC(CN(CC(=O)O)CC(=O)O)N(CC(=O)O)CC(=O)O.[Cl][Pd][Cl] (stereo not given) | 22%
COC(=O)c1nc(=S)[nH]c(C(=O)OC)c1C(=O)c1ccc2ccccc2c1 | 13%
O=C(Nc1ccccc1)OCCc1ccc(Br)cc1 | -5%
O=C(CCN1CCCCC1)/C(=C\c1ccc(Cl)cc1)c1ccccc1 | 20%
FC(F)(F)c1nc(S)cc(=S)[nH]1 | -2%
CCCCC(=O)N/N=C/c1ccc([N+](=O)[O-])s1 | -2%
CSC(=S)N/N=C(\C)c1nccnc1C | 21%
CC(=O)Oc1cc2c(cc1OC(C)=O)OCC(c1ccccc1)C2 (stereo not given) | 41%
O=Cc1ccc(O)c2ccccc12 | -1%
CC(=O)N(C1=C(Cl)C(=O)c2ccccc2C1=O)c1ccc(Cl)cc1 | 97% (active)

Structure (SMILES) | growth inhibition
Cn1c2c(c3ccccc31)CCN1C[C@@H]3CCCC[C@H]3C[C@@H]21 | 2%
CCOc1ncc(Cl)c(OCC)n1 | 1%
C=C1C(=O)OC2C1CC1OC2C(C)CCC/C(C)=C\CCC1(C)O (stereo not given) | -1%
CCCCN(CCCC)CCC(O)(c1ccc(OC)c2ccccc12)C(O)(CCN(CCCC)CCCC)c1ccc(OC)c2ccccc12 (stereo not given) | 39%
CS/C(N)=N/NC(=O)CCC(=O)Nc1cc(Cl)c(Cl)cc1Cl | 4%
COc1ccc(OC)c(N=Nc2c(C)[nH]n(C(N)=S)c2=O)c1 | -14%
O=C(CC(=O)c1ccccc1)CC1(O)CCCCC1 | 15%
Nc1ccc2ccccc2c1Cc1c(O)ccc2ccccc12 | 0%
CC[n+]1c(/C=C/c2cc(C(=O)OC)n3c2sc2ccccc23)sc2ccccc21 | 49%
O=CNc1ccc2c(c1)Cc1cc(NC=O)ccc1-2 | 2%
O=C1CC(c2ccccc2)C(=O)N2C(=O)CC(c3ccccc3)C(=O)N12 (stereo not given) | 0%
CN1CCN(CCOC(=O)N2c3ccccc3Sc3ccccc32)CC1 | -2%
COc1nc(Nc2ccc(/C=C/c3ccc(Nc4nc(OC)nc(N(CCO)CCO)n4)cc3S(=O)(=O)O)c(S(=O)(=O)O)c2)nc(N(CCO)CCO)n1 | -4%
NNC(=O)NN=C(c1ccccc1)c1ccccc1 | -4%
CCOC(=O)C(Br)C(Br)c1cccc([N+](=O)[O-])c1 (stereo not given) | 98% (active)
CCCCCCC(O)C(CO)CCCCC (stereo not given) | 0%
Oc1c(Br)c(Br)c(O)c(Br)c1Br | 8%
CC(=O)n1nc2c(c1CC(C)C)C(=O)C(Nc1ccccc1)=CC2=O | -2%
CC(C)(CCBr)[N+](=O)[O-] | -75%
Nc1ccccc1SCc1csc(-c2ccc(Cl)cc2)n1 | 2%
